Bioassay records deposited in PubChem BioAssay by National Center for Advancing Translational Sciences (NCATS).
The list is not random: actives were taken first. Their share in the collection is about 18%.
TDP1 cell CPT: qHTS for Inhibitors of human tyrosyl-DNA phosphodiesterase 1 (TDP1): qHTS in cells in presence of CPT; AID 686979, 2013; Potency, µM (titrated, usually from 46.2 µM), for the others: top-dose activity change, negative = growth inhibition, most hits filed as inhibitors; chicken DT40 Tdp1-/-;hTDP1 cells + 20 nM CPT, ATP luminescence, 48 h; 12% of 420,000 active; also: potency is read from the fitted curve at half-maximal effect; nearly all actives have a fitted effect of over 55% in size
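Chicken DT40 Tdp1-/- cells stably complemented with human TDP1 were seeded at 400 cells/well in medium containing 20 nM camptothecin, exposed to pin-transferred compounds, and grown at 37 °C for at least 48 hr. Viability was read as ATP luminescence.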
RORg inh: qHTS for inhibitors of ROR gamma transcriptional activity | Drosophila S2 Gal4-RORgamma UAS-luciferase reporter, 20 h | Potency, µM (top dose mostly 53.6 µM), without a hit: at the top dose activity change, negative = inhibition, hits mostly inhibitors | 5.4% of 310,000 active | AID 2551, 2010; also: potency is read from the fitted curve at half-maximal effect; nearly all actives have a fitted effect of over 60% in size
Target sequence (P51450 whole entry, looked up, the tested form may be a part): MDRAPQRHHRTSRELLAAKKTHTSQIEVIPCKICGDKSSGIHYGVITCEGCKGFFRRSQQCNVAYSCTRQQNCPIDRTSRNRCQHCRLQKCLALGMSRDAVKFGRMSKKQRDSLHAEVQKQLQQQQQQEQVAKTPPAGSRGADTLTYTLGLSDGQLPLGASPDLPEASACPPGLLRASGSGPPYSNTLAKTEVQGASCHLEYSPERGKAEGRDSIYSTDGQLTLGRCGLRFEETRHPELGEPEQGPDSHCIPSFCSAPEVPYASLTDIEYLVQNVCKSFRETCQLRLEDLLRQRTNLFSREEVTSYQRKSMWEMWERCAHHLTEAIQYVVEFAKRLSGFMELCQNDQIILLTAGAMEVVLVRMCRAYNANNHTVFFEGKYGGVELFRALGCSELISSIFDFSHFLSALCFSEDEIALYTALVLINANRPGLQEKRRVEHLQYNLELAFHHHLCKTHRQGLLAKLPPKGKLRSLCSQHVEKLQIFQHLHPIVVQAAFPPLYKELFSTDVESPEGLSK
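In this cell-based reporter format, copper sulfate (700 uM final) drives Gal4–ROR gamma fusion expression from a metallothionein promoter in Drosophila Schneider cells; compounds preincubated 1 hr, reporter read after 20 hr at ambient temperature.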
LDHA inh: qHTS assay for inhibitors of human lactate dehydrogenase; L-lactate dehydrogenase A chain (Homo sapiens), P00338; purified LDHA, NADH/diaphorase-resazurin fluorescence; active compounds read low; activity change, % (values are at about 110 or 230 µM); 0.15% of 480,000 active; AID 1347041, 2019; in the data active = activity change below about -30%; inconclusive = mostly about -25% to -30%;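 also: plate controls were DMSO wells for no effect and wells without enzyme for full effect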
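LDH5 2 nM; NADH 0.06 mM, pyruvate 0.2 mM; 200 mM Tris pH 7.4, EDTA, Tween-20; 5 min RT. Detection: diaphorase 0.133 mg/mL + resazurin 37 µM, fluorescence ex540/em590 at 0 and 20 min; normalized to enzyme-free and DMSO wells.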
IL-1B inflam inh: qHTS for Inhibitors of Inflammasome Signaling: IL-1-beta AlphaLISA Primary Screen. 4.7% of 360,000 active. activity change, % at 57.5 µM. THP-1 LPS/ATP IL-1B secretion, AlphaLISA, 16 h; active compounds read low. AID 743279, 2014; in the data active = activity change below about -50%; inconclusive = mostly about -30% to -49%
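Secreted IL-1B measured by AlphaLISA bead assay after 16 h compound exposure of THP-1 cells; compounds (final up to 57.5 uM) added 1 h before LPS (250 ng/mL) and ATP (1.25 mM) stimulation; lower signal means less secretion.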
TDP1 cell noCPT: qHTS for Inhibitors of human tyrosyl-DNA phosphodiesterase 1 (TDP1): qHTS in cells in absence of CPT. DT40 Tdp1-/- hTDP1 cells, no CPT, ATP luminescence, 48 h. Potency, µM (doses to about 46.2 µM), without a hit: at the highest dose activity change, negative = growth inhibition, most hits filed as inhibitors. 15% of 420,000 active; also: potency is read from the fitted curve at half-maximal effect; nearly all actives have a fitted effect of over 55% in size
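Growth kinetics read by CellTiter-Glo luminescence after ≥48 hr at 37 °C. Cells: DT40 Tdp1-/- stably carrying human TDP1, 400 per well, compound exposure in the absence of CPT (DMSO vehicle).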
Gal4-VP16 FLuc: VP16 counterscreen qHTS for inhibitors of ROR gamma transcriptional activity; 3.5% of 310,000 active; Drosophila S2 Gal4-VP16 UAS-luciferase, luminescence, 20 h; Potency, µM (doses to about 53.6 µM), for inactives: at the highest dose activity, negative = inhibition, usual class: inhibitors; AID 2546, 2010;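 also: Gal4-VP16 expression switched on by copper sulfate through the metallothionein promoter; potency is read from the fitted curve at half-maximal effect; nearly all actives have a fitted effect of over 50% in size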
Numbers without * were called inactive; ! = not confirmed by another sample; [ ] = dose if it differs, or a comment. Unless noted, calls follow the shape of the dose curve; as a rule, active = well fitted curve in the direction sought with a large enough effect; inconclusive = small, poorly fitted or top-dose-only effect, or another doubt; inactive = no such curve, though single readings can be large; an effect the other way counts as inactive or inconclusive. Unless noted, % is scaled to controls: 0 for no effect and ±100 for the full control effect.

What do the screens show for `Cc1cc(O)c2c(c1)C(=O)C13C(=C2O)C(=O)[C@H]2[C@@H](O)[C@@H]1[C@H]1[C@H](O)[C@@H]3C(=O)C3=C(O)c4c(O)cc(C)cc4C(=O)C312` (stereo partly specified)?
TDP1 cell CPT: 0.65µM*; LDHA inh: 15; IL-1B inflam inh: 27; TDP1 cell noCPT: 1.2µM*

Results for C=CCc1c(C)nc(C)nc1N/N=C/c1ccc(N(C)C)cc1 ?
TDP1 cell CPT: 4.6µM*; RORg inh: 4.5µM*; LDHA inh: 2; IL-1B inflam inh: 20; TDP1 cell noCPT: 21µM*; Gal4-VP16 FLuc: inconclusive

What do the screens show for `COc1cccc(C(C(=O)NCc2ccco2)N(Cc2ccco2)C(=O)Cn2nnc3ccccc32)c1` (stereo unspecified)?
TDP1 cell CPT: inconclusive; RORg inh: -11%; LDHA inh: -6; IL-1B inflam inh: -17; TDP1 cell noCPT: inconclusive; Gal4-VP16 FLuc: 6%

How did CC(=O)OC1CC[C@@]2(C)C3CC(=O)[C@]4(C)C(C(C)=O)=CCC4C3CC[C@H]2C1 (stereo partly specified) do in these assays?
TDP1 cell CPT: -4%; RORg inh: -16%; TDP1 cell noCPT: inconclusive; Gal4-VP16 FLuc: -2%

Results for COc1cc(C(=O)NCCSc2c(-c3ccccc3)[nH]c3ccccc23)cc(OC)c1OC ?
TDP1 cell CPT: 8.2µM*; LDHA inh: -9; TDP1 cell noCPT: 8.2µM*

How did CC(C)(C)n1nnnc1C(c1cccs1)N1CCC2(CC1)C(=O)NCN2c1ccccc1 (stereo unspecified) do in these assays?
TDP1 cell CPT: -19%; LDHA inh: -2; IL-1B inflam inh: -17; TDP1 cell noCPT: inconclusive

How did C=C(C)[C@]12C[C@@H](C)[C@@]34O[C@](Cc5ccccc5)(O[C@@H]1[C@@H]3C=C(COC(=O)Cc1ccc(O)c(OC)c1)C[C@]1(O)C(=O)C(C)=C[C@@H]41)O2 do in these assays?
RORg inh: 4%; Gal4-VP16 FLuc: inconclusive

Results for O=C(C[N+]12CCC(CC1)C(C(O)(c1ccccc1)c1ccccc1)C2)c1ccc(Br)cc1 (stereo unspecified) ?
TDP1 cell CPT: 15µM*; RORg inh: 38%; LDHA inh: 1; IL-1B inflam inh: -59*; TDP1 cell noCPT: 7.3µM*; Gal4-VP16 FLuc: -6%

Results for CCc1ccc(-n2c(=O)c3sc4ccccc4c3n(CC(=O)NC3CCCC3)c2=O)cc1 ?
TDP1 cell CPT: inconclusive; LDHA inh: 1; TDP1 cell noCPT: inconclusive

Results for COc1ccc(C(=O)NCCn2cc(SC(C)c3ccccc3)c3ccccc32)cc1OC (stereo unspecified) ?
TDP1 cell CPT: 16µM*; LDHA inh: -4; TDP1 cell noCPT: 12µM*

Results for CCCCn1c(O)c(C(CC)=Nc2ccc(OCC)cc2)c(=O)[nH]c1=O ?
TDP1 cell CPT: 18µM*; RORg inh: 36%; LDHA inh: 2; IL-1B inflam inh: 28; TDP1 cell noCPT: 21µM*; Gal4-VP16 FLuc: 4%

How did CCC1(C2=NCCN2)Cc2ccccc2O1 (stereo unspecified) do in these assays?
TDP1 cell CPT: 4.7µM*!; RORg inh: -1%; LDHA inh: -8; IL-1B inflam inh: 7; TDP1 cell noCPT: 4.7µM*!; Gal4-VP16 FLuc: -3%

What do the screens show for `Cc1cccc(OP(=O)(Oc2ccccc2)OC(c2ccccc2)C(F)(F)F)c1` (stereo unspecified)?
TDP1 cell CPT: -22%; RORg inh: -3%; LDHA inh: 3; IL-1B inflam inh: -1; TDP1 cell noCPT: 18µM*; Gal4-VP16 FLuc: 1%
